Compounds without any hit were thinned out: in the full panel of roughly 83,000, 20% have a hit.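 Percent growth is the endpoint: 0 to 100 indicates growth inhibition (40 means 60% inhibition), 0 means no net growth, and negative values indicate cell death.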 The source made the active and inactive calls. Rule for the calls: active = growth percent below 10; inactive = the rest.
Assays:
Experiment in all cases: NCI-60 one-dose screen, 48 h (100 = growth as untreated, 0 = no growth, -100 = all killed)
Conditions in all cases: 10 µM unless noted
T-47D breast = system: T-47D breast
BT-549 breast = system: BT-549 breast
MDA-MB-435 melanoma = system: MDA-MB-435 melanoma
MCF7 breast = system: MCF7 breast
HCT-116 colon = system: HCT-116 colon
HCC-2998 colon = system: HCC-2998 colon
KM12 colon = system: KM12 colon
MDA-MB-468 breast = system: MDA-MB-468 breast
SW-620 colon = system: SW-620 colon

Measured: growth

CNC(=O)c1cc(Oc2ccc3nc(NC(=O)Nc4cccc(OC(F)(F)F)c4)sc3c2)ccn1
inactive: T-47D breast 47.4% | MDA-MB-435 melanoma 53.9% | MCF7 breast 39.2% | HCT-116 colon 17.2% | HCC-2998 colon 46.8% | KM12 colon 53.1%
active: BT-549 breast 0.174% | MDA-MB-468 breast 1.5%

O=C(/C=C/c1cccc(OCc2ccccc2)c1)c1nc2ccccc2[nH]1
active: BT-549 breast 8.5% | MCF7 breast 3.28% | HCT-116 colon -36.1% | HCC-2998 colon -5.62% | KM12 colon 4.96% | MDA-MB-468 breast -40.1%
inactive: T-47D breast 13.7% | MDA-MB-435 melanoma 72%

NS(=O)(=O)c1ccc(-n2cc(-c3cccc(NC(=O)c4ccc(Cl)c(C(F)(F)F)c4)c3)nn2)cc1
inactive: MDA-MB-435 melanoma 47.2% | SW-620 colon 42% | HCT-116 colon 26.2% | HCC-2998 colon 41.8%
active: T-47D breast -11.1% | MCF7 breast 1.38% | KM12 colon 5.73% | MDA-MB-468 breast -0.759%

Cn1cc(NC(=O)c2cc(NC(=O)c3ccc(/C=C/c4ccccc4)cc3)cn2C)cc1C(=O)NCCCN1CCOCC1
active: MDA-MB-435 melanoma -73.1% | SW-620 colon -34% | MCF7 breast -84.8% | HCT-116 colon -90.1% | HCC-2998 colon -80.1% | KM12 colon -45.8% | MDA-MB-468 breast -61.3%
inactive: T-47D breast 46.4%

O=C(NNc1nc2cc(F)ccc2n2c(C(=O)N3CCN(C4CC4)CC3)ccc12)c1ncccn1
inactive: T-47D breast 27.3% | MDA-MB-435 melanoma 41.2% | SW-620 colon 34.6% | MCF7 breast 15.3% | HCT-116 colon 20.5% | HCC-2998 colon 63.8% | KM12 colon 35.7% | MDA-MB-468 breast 14.1%

COc1ccc(C(=O)/C=C/c2cc3c(cc2Br)OCO3)cc1S(N)(=O)=O
inactive: MDA-MB-468 breast 23.8%
active: T-47D breast -34.1% | MDA-MB-435 melanoma 5.61% | SW-620 colon -42.7% | MCF7 breast -1.63% | HCT-116 colon -98% | HCC-2998 colon -53.8% | KM12 colon -57.9%

COC(=O)C[C@](O)(CCCC(C)(C)O)C(=O)O[C@H]1C(OC)=C[C@@]23CCCN2CCc2cc4c(cc2[C@@H]13)OCO4
active: T-47D breast -7.62% | MDA-MB-435 melanoma -26.8% | SW-620 colon -22.2% | MCF7 breast -17.7% | HCT-116 colon -29.4% | HCC-2998 colon -61.3% | KM12 colon -15.6% | MDA-MB-468 breast -36.6%

NS(=O)(=O)c1ccc(-n2cc(-c3cccc(NC(=O)c4cc(Cl)cc(Cl)c4)c3)nn2)cc1
inactive: T-47D breast 48% | MDA-MB-435 melanoma 50.4% | SW-620 colon 54.7% | MCF7 breast 37.1% | HCT-116 colon 45.4% | HCC-2998 colon 51% | MDA-MB-468 breast 72.8%
active: KM12 colon 2.24%

CN1CCN(Cc2ccc(C(=O)Nc3cccc(C#Cc4cccc5[nH]nc(N)c45)c3)cc2C(F)(F)F)CC1
active: T-47D breast -70.4% | MDA-MB-435 melanoma -70.2% | SW-620 colon -38.3% | MCF7 breast -84% | HCT-116 colon -90.4% | HCC-2998 colon -93.6% | KM12 colon -68.8% | MDA-MB-468 breast -89.9%

Cc1cnc(C(=O)NNc2nc3cc(F)ccc3n3c(C(=O)N4CC5CC(C4)N5)ccc23)cn1
inactive: T-47D breast 32.1% | MDA-MB-435 melanoma 45.4% | SW-620 colon 32% | MCF7 breast 18.7% | HCT-116 colon 17.5% | HCC-2998 colon 58.7% | KM12 colon 39.8% | MDA-MB-468 breast 13.8%

COC(OC)C1=C(C)OC(N)=C(C#N)C12C(=O)Nc1ccccc12 (stereo not given)
inactive: T-47D breast 100% | MDA-MB-435 melanoma 94.8% | SW-620 colon 85.5% | MCF7 breast 60.7% | HCT-116 colon 100% | HCC-2998 colon 106% | KM12 colon 95.3% | MDA-MB-468 breast 85.9%

COc1ccc(C(=O)/C=C/c2cccc(Cl)c2Cl)cc1S(N)(=O)=O
inactive: MDA-MB-435 melanoma 14.3%
active: T-47D breast -17.3% | SW-620 colon -47.3% | MCF7 breast -39.7% | HCT-116 colon -98% | HCC-2998 colon -48.5% | KM12 colon -62.3% | MDA-MB-468 breast -16.4%

COc1ccc(C(=O)/C=C/c2cccc(Br)c2)cc1S(N)(=O)=O
active: T-47D breast -71.4% | MDA-MB-435 melanoma -5.65% | SW-620 colon -19.8% | MCF7 breast -77.2% | HCT-116 colon -99.2% | HCC-2998 colon -92.8% | KM12 colon -62.8% | MDA-MB-468 breast -53.9%

COc1cccc(/C=C/C(=O)c2ccc(OC)c(S(N)(=O)=O)c2)c1
active: SW-620 colon 8.39% | MCF7 breast 7.97% | HCT-116 colon -73.8% | KM12 colon -41.6%
inactive: T-47D breast 21% | MDA-MB-435 melanoma 34.1% | HCC-2998 colon 29.7% | MDA-MB-468 breast 20%

O=C1Nc2ccc([N+](=O)[O-])cc2C1=Nc1ccccc1
inactive: T-47D breast 84.1% | MDA-MB-435 melanoma 111% | SW-620 colon 102% | MCF7 breast 85.4% | HCT-116 colon 106% | HCC-2998 colon 112% | KM12 colon 105% | MDA-MB-468 breast 109%

Source: PubChem BioAssay (NCI)
